A selection: hits, their analogues and other compounds. The true share with any hit is near 0.4%.
Rac1 act GTP bind: human Rac1 activated mutant GTP binding change; 0.11% of 190,000 active; percent activity (GTP binding), % at 10 µM; P63000; GST-Rac1 activated beads, fluorescent GTP binding, flow cytometry; actives lie on both sides; 100% means binding = to untreated wells; AID 764;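 active = GTP binding at least 20 percentage points away from the 100% baseline, in either direction, so actives lie on both sides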
Rab7 wt modul: modulators of GTP binding to dog Rab7 wildtype GTPase; GST-Rab7 beads, fluorescent GTP binding, flow cytometry; actives lie on both sides; untreated = 100%, excess cold GTP = 0%; GTP binding activity (percent of control), % at 10 µM; 0.055% of 190,000 active; AID 758;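 active = fluorescent GTP binding to Rab7 beads changed by at least 20 points from the 100% baseline, either direction, mostly lower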;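 also: median green fluorescence of bound Bodipy-FL-GTP per Rab7 bead population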
Cdc42 wt: human Cdc42 wildtype GTP binding change, either direction | percent activity (GTP binding), % at 10 µM | 0.2% of 190,000 active | GST-Cdc42 beads, Bodipy-GTP binding, flow cytometry; actives lie on both sides;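 active = percent activity GTP binding at least 20 points away from the 100% baseline, either down as inhibitor or up as activator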;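 also: median bead fluorescence of bound Bodipy-FL-GTP at 100 nM; 0% = excess unlabeled GTP control and 100% = no compound control; below 100% means less GTP binding so inhibitor and above means activator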
Target sequence (P60953 whole entry, looked up): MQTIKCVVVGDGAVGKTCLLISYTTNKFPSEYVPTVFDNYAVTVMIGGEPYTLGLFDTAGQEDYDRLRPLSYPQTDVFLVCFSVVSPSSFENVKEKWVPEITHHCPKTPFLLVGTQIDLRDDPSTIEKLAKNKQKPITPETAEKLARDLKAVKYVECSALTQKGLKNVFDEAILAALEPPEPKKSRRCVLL
Rab2 wt GTP: changes GTP binding to wildtype dog Rab2A, up or down; P61105; 0.19% of 190,000 active; GST-Rab2 wt beads, Bodipy-GTP binding, flow cytometry; GTP binding activity, % at 10 µM; AID 760;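 active = GTP binding activity at least 20 points away from 100%, either lowered or raised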;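 also: 0% = beads with excess unlabeled GTP and 100% = no-compound control corrected for plate trend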
HRas wt GTP bind: modulators of GTP binding to human HRas wildtype. GST-Ras wt beads, Bodipy-FL-GTP binding, flow cytometry; actives lie on both sides. GTP binding activity, % at 10 µM. 0.14% of 190,000 active. AID 759;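 active = GTP binding activity at least 20% away from the 100% baseline, either lowered as inhibitor or raised as activator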;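 also: 0% = unlabeled GTP competition control and 100% = no-compound control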
Target sequence (P01112 whole entry, looked up): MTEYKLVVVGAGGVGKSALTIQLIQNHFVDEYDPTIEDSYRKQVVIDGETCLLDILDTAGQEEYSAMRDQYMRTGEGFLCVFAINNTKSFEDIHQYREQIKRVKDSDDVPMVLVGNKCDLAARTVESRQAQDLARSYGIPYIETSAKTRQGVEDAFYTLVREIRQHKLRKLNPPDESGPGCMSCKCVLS
Rac1 wt modul: human Rac1 wildtype GTP binding, inhibitors and activators. P63000. GST-Rac1 beads, fluorescent GTP binding, flow cytometry; actives lie on both sides; 0 = cold GTP competed, 100 = untreated. GTP binding activity (% of control), % at 10 µM. 0.27% of 190,000 active;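 active = GTP binding activity at least 20 points away from the 100% control level, either lower or higher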
Active calls of the source: *; ? = inconclusive; [ ] = another dose, or the depositor's remark.

SMILES	Rac1 act GTP bind	Rab7 wt modul	Cdc42 wt	Rab2 wt GTP	HRas wt GTP bind	Rac1 wt modul
Cc1nn(C)cc1C1C(C#N)=C(N)N(c2ccc(F)c([N+](=O)[O-])c2)C2=C1C(=O)CCC2 (stereo not drawn)	98	104	103	103	101	105
CCNC(=S)N1CCNC(=O)C1CC(=O)OC (stereo not drawn)	98	97	101	99	101	103
COc1ccc(/C(C)=N/NC(=O)c2sccc2-n2cccc2)cc1	98	98	101	103	102	100
CC1=NC(=O)C(N=Nc2ccccc2C(=O)O)N1c1ccccc1 (stereo not drawn)	81	91	80	80	84	79*
COc1cc(C(=O)Nc2cccc3ncccc23)cc(OC)c1OC	96	102	100	102	99	103
CCC(=O)c1ccc(OCC(=O)O)c(OC)c1	104	96	105	101	100	122*[activator]
Cc1cc(C(=O)Nn2c(-c3ccncc3)nc3ccccc3c2=O)ccc1[N+](=O)[O-]	88	92	91	91	91	86
O=C(N=Nc1c(O)[nH]c2ccc([N+](=O)[O-])cc12)c1cc(-c2ccccc2Cl)nc2ccccc12	99	96	102	96	96	100
Cc1nc2c(ccc3c([N+](=O)[O-])cccc32)c(C)c1C	99	110	100	102	100	103
O=C(C#Cc1ccccc1)c1cccc([N+](=O)[O-])c1	71*	91	74*	83	87	84
O=S(=O)(Nc1cccc(-c2cn3cccnc3n2)c1)c1ccccc1	85	87	86	74*	75*	70*
CC(C)(C)NC(=O)CSc1nccn1Cc1ccccc1	82	90	77*	85	86	75*
CCOC(=O)C(=O)N1CCC(C(=O)OC)CC1	99	108	99	103	101	104
CC(C)c1nc2oc3c(=O)[nH]cnc3c2c2c1CCC2	82	81	70*	73*	74*	79*
CCCCN(C)C(=S)Nc1ccc(Oc2ccccc2)cc1	100	103	97	103	100	104
CC(C)(C)NC(=O)CCN(/N=C/c1ccc([N+](=O)[O-])o1)C1=NS(=O)(=O)c2ccccc21	59*	72*	56*	45*	42*	50*
O=c1c2ccccc2nc2c3ccccc3c(NCc3cccnc3)nn12	84	86	72*	72*	75*	69*
Cn1c(O)c(N=NC(=O)c2ccccc2O)c2ccccc21	93	98	93	92	94	96
CC(C)[C@H](NC(=O)NCCc1ccc(F)cc1)C(=O)O	104	100	108	100	105	108
O=C(O)/C=C/C(=O)Nc1cccnc1	34*	20*	31*	31*	38*	34*
COc1ccc(C2CC(C(F)(F)F)n3nc(C(=O)Nc4c(C)n(C)n(-c5ccccc5)c4=O)c(Cl)c3N2)cc1 (stereo not drawn)	98	97	100	96	98	102
O=S(=O)(c1ccc(Cl)cc1)N1CCN=C1SCc1ccc(Cl)c(Cl)c1	96	98	101	93	96	100
O=C(O)c1ccccc1OCc1ccccc1Br	126*[activator]	120*[activator]	139*[activator]	129*[activator]	122*[activator]	142*[activator]
Cc1ccccc1C(=O)Nc1cccc(C(=O)N/N=C/c2cc(Cl)cc([N+](=O)[O-])c2O)c1	74*	90	76*	77*	80	81
Cn1ncc2c(N3CCN(c4ccc(Cl)c(Cl)c4)CC3)ncnc21	100	96	98	96	98	101
SMILES	Rac1 act GTP bind	Rab7 wt modul	Cdc42 wt	Rab2 wt GTP	HRas wt GTP bind	Rac1 wt modul
Nc1cc(C(F)(F)F)ccc1-n1cccc1	97	94	98	98	95	98
Cc1nc2sccn2c1-c1nc(-c2cc3ccccc3o2)cs1	91	87	83	77*	81	79*
O=C(NCCc1ccc(Cl)cc1)C1CCC(CNc2nc(=S)[nH]c3ccccc23)CC1 (stereo not drawn)	92	99	81	88	89	85
O=[N+]([O-])c1cc2oc3c(c2c(C=NCc2ccccc2)c1O)CCCC3	74*	78*	74*	76*	79*	73*
Oc1ccc(/C=N/NC(=S)N/N=C/c2ccc(O)cc2)cc1	88	94	82	85	87	71*
Cc1cc(NC(=O)Nc2cccc(C)c2C)no1	97	99	102	97	97	100
COc1cc2c(cc1NCc1ccccn1)oc1ccccc12	100	102	105	100	103	105
CCn1c(=N)c(S(=O)(=O)c2ccc(C)cc2)cc2c(=O)n3ccccc3nc21	90	95	81	84	84	74*
COc1cc(NC(=O)c2cccs2)c(OC)cc1NC(=O)CCC(=O)Nc1cccc2ncccc12	81	81	74*	71*	73*	67*
Nc1c(S(=O)(=O)c2cccc(Cl)c2)c2nc3ccccc3nc2n1/N=C/c1ccc(O)c(O)c1	80	?	63*	76*	63*	79*
CC(C)CCNC(=O)Cc1ccc(Nc2nc(=S)[nH]c3ccccc23)cc1	89	96	80	75*	75*	73*
COc1cccc(/C=N/n2c(N)c(S(=O)(=O)c3cccs3)c3nc4ccccc4nc32)c1OC	89	91	81	85	84	88
O=c1nc2c(O)cccn2c2c1c(=O)[nH]c1ccccc12	77*	81	70*	62*	59*	61*
Cc1c(NS(=O)(=O)c2ccc3c(c2)n(C)c(=O)n3C)c(=O)n(-c2ccccc2)n1C	102	98	104	103	103	109
COc1ccc(/C=C/CN2CCCC(CO)(Cc3cccc(Cl)c3)C2)cc1 (stereo not drawn)	95	97	95	97	95	99
COc1cc([N+](=O)[O-])ccc1N=Nc1c(N)[nH]n(-c2ccccc2)c1=O	83	87	78*	80	85	81
COc1ccc(/C=N/NC(=O)c2ccncc2)cc1Cn1nc([N+](=O)[O-])c(Br)c1C	83	97	65*	68*	74*	76*
COc1ccc(CCNc2nc(=S)[nH]c3cc(OC)c(OC)cc23)cc1OC	67*	74*	49*	47*	48*	71*
CCCCCC(=O)Oc1cccc(N2C(=O)C3CCCCC3C2=O)c1 (stereo not drawn)	96	101	100	101	100	105
O=C(O)c1cc([N+](=O)[O-])ccc1NCc1ccccc1Cl	133*[activator]	114	129*[activator]	129*[activator]	125*[activator]	146*[activator]
O=C(Nc1c(F)cccc1F)c1cnc(N2CCN(c3ccccn3)CC2)c2ccccc12	106	101	103	97	101	131*[activator]

Screening results as filed in PubChem.
